The structures appear in SMILES notation. Where “and” joins values, the source holds several entries; their conditions need not be identical. Equal values may be shown once. Values without a mark were called inactive. Calls come from the whole dose curve; as a rule, active = well fitted activation curve with a large enough effect; inconclusive = small, poorly fitted or top-dose-only effect; inactive = no such curve, though single readings can be large or run the other way.

Sequence of Cytochrome P450 3A4 (Homo sapiens) (P08684 whole entry, looked up): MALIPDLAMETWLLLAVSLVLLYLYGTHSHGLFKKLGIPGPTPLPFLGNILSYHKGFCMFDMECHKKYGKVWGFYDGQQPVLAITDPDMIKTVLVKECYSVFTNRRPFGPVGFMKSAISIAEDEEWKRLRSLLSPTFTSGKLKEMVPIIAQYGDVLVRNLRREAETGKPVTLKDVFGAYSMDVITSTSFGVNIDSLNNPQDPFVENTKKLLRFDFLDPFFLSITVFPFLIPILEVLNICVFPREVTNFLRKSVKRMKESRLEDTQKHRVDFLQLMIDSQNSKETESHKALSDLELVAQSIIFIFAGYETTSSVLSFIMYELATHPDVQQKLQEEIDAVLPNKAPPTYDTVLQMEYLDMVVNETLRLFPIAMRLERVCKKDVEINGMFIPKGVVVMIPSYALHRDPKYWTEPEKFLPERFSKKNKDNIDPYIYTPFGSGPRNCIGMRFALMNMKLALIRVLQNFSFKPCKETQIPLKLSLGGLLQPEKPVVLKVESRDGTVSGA

This assay has as its target Cytochrome P450 3A4 (Homo sapiens) (UniProt P08684). Put plainly: qHTS Assay for Activators of Cytochrome P450 3A4 (AID 885). Note: nearly all actives have a fitted effect of over 65% in size. The conditions noted are these: recombinant CYP3A4, Luciferin-PPXE luminescence, 60 min; series mostly up to 57.1 µM; activity change, positive = activation: at the top concentration. Put shortly:
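Activators are scored by enhanced luminescence from CYP3A4 conversion of luciferin-PPXE (25uM, equal to KM) to luciferin, after 60 min at RT with an NADPH-regenerating system.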
(Quantitative high-throughput screening tests each substance at several concentrations.)
With `CO[C@H]1COC(=O)C/C=C\[C@H](C)[C@H](OC)COC(=O)[C@@H](C)COC(=O)C/C=C\[C@@H]1C`, the activity change, positive = activation is -30.8% [at 11.4 µM] and -38.4% [at 11.4 µM].

As to `CCOC(=O)N/N=C1/C[C@@H](O)[C@@H](O)[C@@H]2[C@@H]3C(=O)N(Cc4ccc5c(c4)OCO5)C(=O)[C@H]3CC[C@H]12`, the activity change, positive = activation is -58.6% [at 11.4 µM]. The result for `Clc1ccc(C2[C@H]3CN(CC4CCCCC4)[C@H](c4ccccc4)C34CC2(c2ccccc2)C4)cn1` (stereo partly drawn) reads -37.5%. As for `COC(=O)N1C2(C=CC1(C)C(=O)NCc1ccc(N(C)C)cc1)CCCCC2` (stereo not drawn), the figure is -54.6%. As for `COC(=O)C/C=C\[C@@H](C)[C@@H](CO)NS(=O)(=O)c1ccc(C)cc1`, the activity change, positive = activation is -37.6% [at 11.4 µM]. As for `COC(=O)c1ccc(C23CC4(C2)[C@H](CN(C)[C@@H]4c2ccccc2)C3c2ccc(Cl)nc2)cc1` (stereo partly drawn), the figure is -50%; as for `COC(=O)NC(/C(C(=O)OC)=C(\C)NCc1ccccc1)c1cccs1` (stereo not drawn), -35.9% [at 11.4 µM]. Turning to `CO[C@H]1COC(=O)[C@H](C)COC(=O)[C@@H](Cc2ccccc2)NC(=O)C/C=C\[C@H]1C`, the activity change, positive = activation is -39.6% [at 11.4 µM]. In the case of `C/C(CCN1CCc2nc(-c3ccccc3)c(-c3ccccc3)cc2C1)=N\OC[C@@H](O)[C@@H]1O[C@@H]2OC(C)(C)O[C@@H]2[C@H]1O`, the activity change, positive = activation was -41.3% [at 11.4 µM].

Turning to `CO[C@@H]1COC(=O)[C@H]2CCCN2C(=O)[C@@H](C)COC(=O)[C@H](COCc2ccccc2)NC(=O)C/C=C\[C@H]1C`, the activity change, positive = activation was -38.2% [at 11.4 µM]. As to `C#CCCCO/N=C1/C[C@@H](O)[C@@H](O)[C@@H]2[C@@H]3C(=O)N(C[C@@H]4CCCO4)C(=O)[C@H]3CC[C@H]12`, the activity change, positive = activation is -43.2% [at 11.4 µM].

For the compound `c1ccc(C2[C@H]3CN(CC4CCCCC4)[C@H](c4ccccc4)C34CC2(c2ccccc2)C4)cc1` (stereo partly drawn), the “activity change, positive = activation” value is -41.7%. As for `CO[C@H]1COC(=O)[C@H](C)COC(=O)C/C=C\[C@@H](C)[C@H](OC)COC(=O)C/C=C\[C@@H]1C`, the figure is -51.9% [at 11.4 µM].

Values taken from PubChem BioAssay (NCATS).
